From PubChem BioAssay AID624430 (Broad Institute, 2012)
Measured potencies and affinities stand elsewhere.

Assay: TRPM1 promoter luciferase reporter signal decrease, dose response, MITF inhibitor project, cell-based, SK-MEL-5, dry powder, set 8 (AID 624430)
Details: SK-MEL-5 TRPM1 promoter luciferase reporter, 24 h; series mostly up to 35 µM; activity change, negative = inhibition: at the top concentration;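 active = compound whose falling signal curve reaches half its effect at no more than twice the top valid dose; inconclusive = flat curve with 30 to 70% inhibition, or poor fit; inactive = the rest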

Activity change, negative = inhibition, inactive:
O=C1C=C(NCc2ccccc2)C(=O)c2ccccc21 3.45%
Cc1ccc(NC2=CC(=O)c3ccccc3C2=O)cc1C -73.2%
O=C1C=C(Nc2ccc(F)cc2)C(=O)c2ccccc21 12.9%
COc1ccc(NC2=CC(=O)c3ccccc3C2=O)cc1 -70.2%
O=C1C=C(Nc2ccc3ccccc3c2)C(=O)c2ccccc21 -25.7%
CC1=C(N)C(=O)c2ccccc2C1=O 27.8%
O=C1C=C(NC2CCCCC2)C(=O)c2ccccc21 40.2%
